Results from paper PMC5700166.

Each sequence was assayed against T1, GST-Dm-Relish (Drosophila melanogaster, UniProt Q94527 99-473) (assay: protein-binding microarray (PBM); PBM: ~300 nM protein, 6 mM HEPES pH 7.8, 80 mM KCl, 0.5 mM EDTA, 0.5 mM EGTA, 6% glycerol, 35 ng/ul poly-dIdC, 1% milk, 1 h, room temperature; Ap Aiptasia and Nv Nematostella (sea anemones) / Co Capsaspora / Aq Amphimedon (sponge) / Dm Drosophila / Hu human; RHD is the Rel homology domain; high values mean tight binding). Conditions: dsDNA, one strand shown.
T1 sequence: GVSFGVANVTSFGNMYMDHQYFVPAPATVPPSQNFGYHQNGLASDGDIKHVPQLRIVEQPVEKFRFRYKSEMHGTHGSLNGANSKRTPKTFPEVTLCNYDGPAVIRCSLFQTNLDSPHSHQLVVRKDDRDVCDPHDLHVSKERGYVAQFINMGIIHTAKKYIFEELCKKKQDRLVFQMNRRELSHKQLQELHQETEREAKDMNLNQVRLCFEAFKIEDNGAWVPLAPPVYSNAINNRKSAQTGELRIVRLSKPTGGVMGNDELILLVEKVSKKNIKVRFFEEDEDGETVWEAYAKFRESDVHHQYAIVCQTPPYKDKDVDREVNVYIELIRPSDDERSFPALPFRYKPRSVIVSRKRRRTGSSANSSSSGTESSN

| Sequence | binding signal [z-score] |
| --- | --- |
| CCGATTAACATCAGCCCCCCGTCTGATGTTAATCGGGTCTTGATTCGCTTGACGCTGCTG | 3.83 |
| CCGATTAACATCAATAAAGTCCCTGATGTTAATCGGGTCTTGATTCGCTTGACGCTGCTG | 6.49 |
| CCGATTAACATCAAGCCCCCCCATGATGTTAATCGGGTCTTGATTCGCTTGACGCTGCTG | 3.97 |
| CCGATTAACATCAGGAAAGTACCTGATGTTAATCGGGTCTTGATTCGCTTGACGCTGCTG | 8.08 |
| CCGATTAACATCAGTATTCCCCATGATGTTAATCGGGTCTTGATTCGCTTGACGCTGCTG | 4.54 |
| CCGATTAACATCAACGGGAACTCTGATGTTAATCGGGTCTTGATTCGCTTGACGCTGCTG | 1.77 |
| CCGATTAACATCACCATTTTCCCTGATGTTAATCGGGTCTTGATTCGCTTGACGCTGCTG | 1.32 |
| CCGATTAACATCACATACCCCCCTGATGTTAATCGGGTCTTGATTCGCTTGACGCTGCTG | 3.92 |
| CCGATTAACATCACCGTTTTCCCTGATGTTAATCGGGTCTTGATTCGCTTGACGCTGCTG | 2.19 |
| CCGATTAACATCAAACTTTTCCCTGATGTTAATCGGGTCTTGATTCGCTTGACGCTGCTG | 1.45 |
| CCGATTAACATCAGGGAAAAACCTGATGTTAATCGGGTCTTGATTCGCTTGACGCTGCTG | 8.13 |
| CCGATTAACATCACGAAATTCCCTGATGTTAATCGGGTCTTGATTCGCTTGACGCTGCTG | 4.59 |
| CCGATTAACATCAGGTAATTACCTGATGTTAATCGGGTCTTGATTCGCTTGACGCTGCTG | 5.43 |
| CCGATTAACATCAGGGAAGGACCTGATGTTAATCGGGTCTTGATTCGCTTGACGCTGCTG | 4.44 |
| CCGATTAACATCAGGGGAAGAAATGATGTTAATCGGGTCTTGATTCGCTTGACGCTGCTG | 6.53 |
| CCGATTAACATCAAAAAACTACCTGATGTTAATCGGGTCTTGATTCGCTTGACGCTGCTG | 6.2 |
| CCGATTAACATCAAAAATTCCCATGATGTTAATCGGGTCTTGATTCGCTTGACGCTGCTG | 7.58 |
| CCGATTAACATCAATTTTTTCCCTGATGTTAATCGGGTCTTGATTCGCTTGACGCTGCTG | 2.71 |
| CCGATTAACATCACCCCCACCCCTGATGTTAATCGGGTCTTGATTCGCTTGACGCTGCTG | 3.84 |
| CCGATTAACATCAAATAATTCCCTGATGTTAATCGGGTCTTGATTCGCTTGACGCTGCTG | 4.85 |
| CCGATTAACATCACGGTAATCCCTGATGTTAATCGGGTCTTGATTCGCTTGACGCTGCTG | 5.6 |
| CCGATTAACATCAGGGAATACACTGATGTTAATCGGGTCTTGATTCGCTTGACGCTGCTG | 2.61 |
| CCGATTAACATCAAAAAATTACCTGATGTTAATCGGGTCTTGATTCGCTTGACGCTGCTG | 6.23 |
| CCGATTAACATCACCTATTCCCCTGATGTTAATCGGGTCTTGATTCGCTTGACGCTGCTG | 2.23 |
| CCGATTAACATCAACCAATCCCCTGATGTTAATCGGGTCTTGATTCGCTTGACGCTGCTG | 2.29 |
| CCGATTAACATCAAAGATTTCCCTGATGTTAATCGGGTCTTGATTCGCTTGACGCTGCTG | 2.9 |

The sequences below were run against T2, GST-Aq-NF-kB (Amphimedon queenslandica, UniProt A9Y5G7 2-389) in the same assay as above. Conditions: dsDNA, one strand shown.
T2 sequence: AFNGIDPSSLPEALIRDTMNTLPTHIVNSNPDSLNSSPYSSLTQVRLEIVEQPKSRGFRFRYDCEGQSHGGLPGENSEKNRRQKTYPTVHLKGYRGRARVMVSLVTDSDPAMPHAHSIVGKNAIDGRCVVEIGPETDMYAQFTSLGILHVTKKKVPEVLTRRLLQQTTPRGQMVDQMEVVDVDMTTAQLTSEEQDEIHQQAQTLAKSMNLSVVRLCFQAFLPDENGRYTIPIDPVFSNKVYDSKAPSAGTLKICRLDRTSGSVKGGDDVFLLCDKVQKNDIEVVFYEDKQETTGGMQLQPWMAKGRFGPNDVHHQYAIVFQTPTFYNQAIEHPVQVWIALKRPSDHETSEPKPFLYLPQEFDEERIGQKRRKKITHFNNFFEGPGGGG

| Sequence | binding signal [z-score] |
| --- | --- |
| CCGATTAACATCAGCCCCCCGTCTGATGTTAATCGGGTCTTGATTCGCTTGACGCTGCTG | 3.37 |
| CCGATTAACATCAAACAGGGAAATGATGTTAATCGGGTCTTGATTCGCTTGACGCTGCTG | 3.23 |
| CCGATTAACATCAATAAAGTCCCTGATGTTAATCGGGTCTTGATTCGCTTGACGCTGCTG | 5.67 |
| CCGATTAACATCAGGGAATTAGATGATGTTAATCGGGTCTTGATTCGCTTGACGCTGCTG | 3.43 |
| CCGATTAACATCAAGCCCCCCCATGATGTTAATCGGGTCTTGATTCGCTTGACGCTGCTG | 3.85 |
| CCGATTAACATCAGGAAAGTACCTGATGTTAATCGGGTCTTGATTCGCTTGACGCTGCTG | 6.27 |
| CCGATTAACATCAACTTTCCCAGTGATGTTAATCGGGTCTTGATTCGCTTGACGCTGCTG | 3.06 |
| CCGATTAACATCAGAGTTTCCCATGATGTTAATCGGGTCTTGATTCGCTTGACGCTGCTG | 3.07 |
| CCGATTAACATCAGTATTCCCCATGATGTTAATCGGGTCTTGATTCGCTTGACGCTGCTG | 5.32 |
| CCGATTAACATCAACGGGAACTCTGATGTTAATCGGGTCTTGATTCGCTTGACGCTGCTG | 2.25 |
| CCGATTAACATCACCATTTTCCCTGATGTTAATCGGGTCTTGATTCGCTTGACGCTGCTG | 3.42 |
| CCGATTAACATCACATACCCCCCTGATGTTAATCGGGTCTTGATTCGCTTGACGCTGCTG | 3.91 |
| CCGATTAACATCACCGTTTTCCCTGATGTTAATCGGGTCTTGATTCGCTTGACGCTGCTG | 3.24 |
| CCGATTAACATCACCGCTTCCCTTGATGTTAATCGGGTCTTGATTCGCTTGACGCTGCTG | 2 |
| CCGATTAACATCATGGGGACGACTGATGTTAATCGGGTCTTGATTCGCTTGACGCTGCTG | 2.64 |
| CCGATTAACATCAGGGGAGTGTATGATGTTAATCGGGTCTTGATTCGCTTGACGCTGCTG | 2.89 |
| CCGATTAACATCAAACTTTTCCCTGATGTTAATCGGGTCTTGATTCGCTTGACGCTGCTG | 4.63 |
| CCGATTAACATCAGGGAAAAACCTGATGTTAATCGGGTCTTGATTCGCTTGACGCTGCTG | 9.06 |
| CCGATTAACATCACGAAATTCCCTGATGTTAATCGGGTCTTGATTCGCTTGACGCTGCTG | 5.74 |
| CCGATTAACATCAGGTAATTACCTGATGTTAATCGGGTCTTGATTCGCTTGACGCTGCTG | 5.11 |

| Sequence | binding signal [z-score] |
| --- | --- |
| CCGATTAACATCATGGTGGGAAATGATGTTAATCGGGTCTTGATTCGCTTGACGCTGCTG | 1.9 |
| CCGATTAACATCAGGGAAGGACCTGATGTTAATCGGGTCTTGATTCGCTTGACGCTGCTG | 3.91 |
| CCGATTAACATCAGGGGAAGAAATGATGTTAATCGGGTCTTGATTCGCTTGACGCTGCTG | 4.68 |
| CCGATTAACATCAAAAAACTACCTGATGTTAATCGGGTCTTGATTCGCTTGACGCTGCTG | 3.57 |
| CCGATTAACATCAGACATTCCCATGATGTTAATCGGGTCTTGATTCGCTTGACGCTGCTG | 2.26 |
| CCGATTAACATCAAAAATTCCCATGATGTTAATCGGGTCTTGATTCGCTTGACGCTGCTG | 6.55 |
| CCGATTAACATCAGGGAATCAGATGATGTTAATCGGGTCTTGATTCGCTTGACGCTGCTG | 1.84 |
| CCGATTAACATCAATTTTTTCCCTGATGTTAATCGGGTCTTGATTCGCTTGACGCTGCTG | 4.16 |
| CCGATTAACATCACCCCCACCCCTGATGTTAATCGGGTCTTGATTCGCTTGACGCTGCTG | 3.33 |
| CCGATTAACATCAAATAATTCCCTGATGTTAATCGGGTCTTGATTCGCTTGACGCTGCTG | 6.69 |
| CCGATTAACATCAGGGAAAAGAATGATGTTAATCGGGTCTTGATTCGCTTGACGCTGCTG | 3.22 |
| CCGATTAACATCACGGTAATCCCTGATGTTAATCGGGTCTTGATTCGCTTGACGCTGCTG | 4.77 |
| CCGATTAACATCAGGGAATACACTGATGTTAATCGGGTCTTGATTCGCTTGACGCTGCTG | 3.68 |
| CCGATTAACATCATGGGAAGGTTTGATGTTAATCGGGTCTTGATTCGCTTGACGCTGCTG | 1.66 |
| CCGATTAACATCAAAAAATTACCTGATGTTAATCGGGTCTTGATTCGCTTGACGCTGCTG | 3.3 |
| CCGATTAACATCACCTATTCCCCTGATGTTAATCGGGTCTTGATTCGCTTGACGCTGCTG | 4.27 |
| CCGATTAACATCAACTCGGGAAATGATGTTAATCGGGTCTTGATTCGCTTGACGCTGCTG | 1.73 |
| CCGATTAACATCAACCAATCCCCTGATGTTAATCGGGTCTTGATTCGCTTGACGCTGCTG | 3.86 |
| CCGATTAACATCAAAGATTTCCCTGATGTTAATCGGGTCTTGATTCGCTTGACGCTGCTG | 5.13 |
